About 83,000 compounds went through this panel and 20% of them were active in at least one assay; those are over-represented in the sample as a whole.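 96-well plates, one dose, 48 hours. Percent growth reported; active if below 10.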 Calls of active or inactive are those of the source.
Assays:
Assay in all cases: NCI-60 one-dose screen, 48 h (100 = growth as untreated, 0 = no growth, -100 = all killed)
Conditions in all cases: 10 µM unless noted
SR leukemia = tested on: SR leukemia
RPMI-8226 leukemia = tested on: RPMI-8226 leukemia
OVCAR-8 ovarian = tested on: OVCAR-8 ovarian
OVCAR-5 ovarian = tested on: OVCAR-5 ovarian
OVCAR-4 ovarian = tested on: OVCAR-4 ovarian
SK-OV-3 ovarian = tested on: SK-OV-3 ovarian
IGROV1 ovarian = tested on: IGROV1 ovarian
OVCAR-3 ovarian = tested on: OVCAR-3 ovarian
HS 578T breast = tested on: HS 578T breast
NCI/ADR-RES ovarian = tested on: NCI/ADR-RES ovarian
T-47D breast = tested on: T-47D breast
BT-549 breast = tested on: BT-549 breast
MDA-MB-435 melanoma = tested on: MDA-MB-435 melanoma
SW-620 colon = tested on: SW-620 colon
MCF7 breast = tested on: MCF7 breast
HCT-116 colon = tested on: HCT-116 colon
HCC-2998 colon = tested on: HCC-2998 colon
KM12 colon = tested on: KM12 colon

Measured: growth

C[n+]1ccc(CCc2c[nH]c3ccccc23)cc1
inactive: SR leukemia 83.8% | RPMI-8226 leukemia 94% | OVCAR-8 ovarian 107% | OVCAR-5 ovarian 86.5% | OVCAR-4 ovarian 99.4% | SK-OV-3 ovarian 77.3% | IGROV1 ovarian 87.7% | OVCAR-3 ovarian 107% | HS 578T breast 104% | NCI/ADR-RES ovarian 105% | T-47D breast 72.6% | BT-549 breast 98.2% | MDA-MB-435 melanoma 104% | SW-620 colon 100% | MCF7 breast 93.2% | HCT-116 colon 97.2% | HCC-2998 colon 92.6% | KM12 colon 70.8%

CN(C)S(=O)(=O)Oc1ccc(-c2sc3cc(OS(=O)(=O)N(C)C)ccc3c2C(=O)c2ccc(OCCN3CCCCC3)cc2)cc1
active: SR leukemia -20.2%
inactive: RPMI-8226 leukemia 38.1% | OVCAR-8 ovarian 43.8% | OVCAR-5 ovarian 78.4% | OVCAR-4 ovarian 49.7% | SK-OV-3 ovarian 62.4% | IGROV1 ovarian 81% | OVCAR-3 ovarian 69.3% | HS 578T breast 59.7% | NCI/ADR-RES ovarian 72.3% | T-47D breast 44.8% | BT-549 breast 79.6% | MDA-MB-435 melanoma 78.6% | SW-620 colon 30.5% | MCF7 breast 26.4% | HCT-116 colon 40.8% | HCC-2998 colon 89.2% | KM12 colon 73.7%

O=C1/C(=C/c2ccccn2)NC(=S)N1c1ccccc1Cl
inactive: SR leukemia 19.3% | RPMI-8226 leukemia 52.8% | OVCAR-8 ovarian 30.4% | OVCAR-5 ovarian 68.4% | OVCAR-4 ovarian 34.9% | SK-OV-3 ovarian 111% | IGROV1 ovarian 46.1% | OVCAR-3 ovarian 53.7% | HS 578T breast 72.5% | NCI/ADR-RES ovarian 50.8% | T-47D breast 44.1% | BT-549 breast 83.8% | MDA-MB-435 melanoma 67.4% | SW-620 colon 37.9% | MCF7 breast 32.9% | HCT-116 colon 12.2% | HCC-2998 colon 85.9% | KM12 colon 67.4%

COc1ccc(/C=C/C(c2cc(OC)c(OC)c(OC)c2)n2ccnc2)cc1O (stereo unspecified)
inactive: RPMI-8226 leukemia 15.1% | OVCAR-8 ovarian 41% | OVCAR-5 ovarian 103% | OVCAR-4 ovarian 78.8% | SK-OV-3 ovarian 33.5% | IGROV1 ovarian 55.7% | HS 578T breast 32.1% | NCI/ADR-RES ovarian 45.7% | T-47D breast 40.6% | BT-549 breast 44.3% | SW-620 colon 17.4% | MCF7 breast 17.9% | HCT-116 colon 16.7% | HCC-2998 colon 77% | KM12 colon 29%
active: SR leukemia 6.18% | OVCAR-3 ovarian 4.86% | MDA-MB-435 melanoma -25.6%

O=C(CN1CCCCCC1)Nc1nc2ccc(NCc3ccc(Cl)cc3)cc2s1
inactive: SR leukemia 97.2% | RPMI-8226 leukemia 79.3% | OVCAR-8 ovarian 95.3% | OVCAR-5 ovarian 98.6% | OVCAR-4 ovarian 96.3% | SK-OV-3 ovarian 107% | IGROV1 ovarian 98.4% | OVCAR-3 ovarian 104% | HS 578T breast 98% | NCI/ADR-RES ovarian 106% | T-47D breast 94.7% | BT-549 breast 92.6% | MDA-MB-435 melanoma 100% | SW-620 colon 97.9% | MCF7 breast 84.9% | HCT-116 colon 75.8% | HCC-2998 colon 114% | KM12 colon 96.6%

COc1ccc(CNc2c3ccccc3nc3ccccc23)c(OC)c1
inactive: SR leukemia 18.1% | RPMI-8226 leukemia 34.9% | OVCAR-8 ovarian 37.8% | OVCAR-5 ovarian 50.3% | OVCAR-4 ovarian 39.7% | SK-OV-3 ovarian 63.3% | IGROV1 ovarian 22.4% | OVCAR-3 ovarian 69.2% | HS 578T breast 68.9% | NCI/ADR-RES ovarian 35.6% | T-47D breast 52.9% | BT-549 breast 66.7% | MDA-MB-435 melanoma 38.7% | SW-620 colon 20.7% | MCF7 breast 14.5% | HCT-116 colon 12.8% | HCC-2998 colon 35.6% | KM12 colon 54.3%

CN(Cc1ccccc1)c1nc(Cl)c(C2CC(c3ccccc3)=NN2c2ccccc2)s1 (stereo unspecified)
inactive: SR leukemia 90.8% | RPMI-8226 leukemia 84.8% | OVCAR-8 ovarian 91.5% | OVCAR-5 ovarian 104% | OVCAR-4 ovarian 88.5% | SK-OV-3 ovarian 85.3% | IGROV1 ovarian 97.2% | OVCAR-3 ovarian 105% | HS 578T breast 103% | NCI/ADR-RES ovarian 98.1% | T-47D breast 71.9% | BT-549 breast 118% | MDA-MB-435 melanoma 98% | SW-620 colon 101% | MCF7 breast 82.4% | HCT-116 colon 77.7% | HCC-2998 colon 93% | KM12 colon 89.7%

Cn1cc(-c2csc(-c3c[nH]c4ccc(F)cc34)n2)c2ccnc(Cl)c21
inactive: SR leukemia 44.4% | RPMI-8226 leukemia 52.9% | OVCAR-8 ovarian 80.5% | OVCAR-5 ovarian 127% | OVCAR-4 ovarian 47.2% | SK-OV-3 ovarian 74.3% | IGROV1 ovarian 70.5% | OVCAR-3 ovarian 73.4% | HS 578T breast 74.3% | NCI/ADR-RES ovarian 71.4% | T-47D breast 24.3% | BT-549 breast 78.2% | MDA-MB-435 melanoma 88.2% | SW-620 colon 41.5% | MCF7 breast 59.5% | HCT-116 colon 61.2% | HCC-2998 colon 70.8% | KM12 colon 55.1%

Cc1ccc(-c2nc(/C=C3/C(=O)Nc4ccc(F)cc43)c3ccccn23)cc1
inactive: SR leukemia 58% | RPMI-8226 leukemia 89.7% | OVCAR-8 ovarian 69.6% | OVCAR-5 ovarian 69.2% | OVCAR-4 ovarian 63.4% | SK-OV-3 ovarian 98% | IGROV1 ovarian 55% | OVCAR-3 ovarian 110% | HS 578T breast 99.2% | NCI/ADR-RES ovarian 85.3% | T-47D breast 100% | BT-549 breast 111% | MDA-MB-435 melanoma 86.7% | SW-620 colon 44.3% | MCF7 breast 35.5% | HCT-116 colon 55% | HCC-2998 colon 95% | KM12 colon 81.7%

CCN1C2CCC1/C(=C\c1ccc(F)cc1)C(=O)/C2=C/c1ccc(F)cc1
active: HCT-116 colon 7.21%
inactive: SR leukemia 24.5% | RPMI-8226 leukemia 18.5% | OVCAR-8 ovarian 12.5% | OVCAR-5 ovarian 73.4% | OVCAR-4 ovarian 47.3% | SK-OV-3 ovarian 62% | IGROV1 ovarian 45.7% | OVCAR-3 ovarian 11% | HS 578T breast 66.3% | NCI/ADR-RES ovarian 17.4% | T-47D breast 45.8% | BT-549 breast 24.9% | MDA-MB-435 melanoma 25% | SW-620 colon 30.4% | MCF7 breast 18.6% | HCC-2998 colon 65.8% | KM12 colon 17.5%

CCCCNc1cc(-c2cn[nH]c2-c2cc(C)cc(OC)c2)nc(-c2cccnc2)n1
inactive: SR leukemia 60.1% | RPMI-8226 leukemia 83.1% | OVCAR-8 ovarian 80.2% | OVCAR-5 ovarian 85.3% | OVCAR-4 ovarian 73.8% | SK-OV-3 ovarian 97.1% | IGROV1 ovarian 115% | OVCAR-3 ovarian 98.8% | HS 578T breast 97.6% | NCI/ADR-RES ovarian 89.8% | T-47D breast 49.7% | BT-549 breast 85.3% | MDA-MB-435 melanoma 92.1% | SW-620 colon 107% | MCF7 breast 88.1% | HCT-116 colon 91.7% | HCC-2998 colon 106% | KM12 colon 93.9%

O=C1c2ccccc2C(=O)c2c1c(C(=O)NCc1ccccc1)c1ccccn21
inactive: SR leukemia 90.9% | RPMI-8226 leukemia 95.8% | OVCAR-8 ovarian 93.9% | OVCAR-5 ovarian 111% | OVCAR-4 ovarian 105% | SK-OV-3 ovarian 102% | IGROV1 ovarian 97.8% | OVCAR-3 ovarian 116% | HS 578T breast 97.9% | NCI/ADR-RES ovarian 103% | T-47D breast 103% | BT-549 breast 101% | MDA-MB-435 melanoma 103% | SW-620 colon 94.2% | MCF7 breast 79% | HCT-116 colon 97.1% | HCC-2998 colon 99.9% | KM12 colon 101%

COc1ccccc1C(=O)Nc1cccc(NC(=O)c2ccoc2C)c1
inactive: SR leukemia 15.5% | RPMI-8226 leukemia 20.7% | OVCAR-8 ovarian 40.4% | OVCAR-5 ovarian 85.3% | OVCAR-4 ovarian 77.7% | SK-OV-3 ovarian 66.1% | IGROV1 ovarian 41.6% | OVCAR-3 ovarian 15% | HS 578T breast 40.2% | T-47D breast 45.1% | BT-549 breast 44% | SW-620 colon 28.2% | MCF7 breast 24.6% | HCT-116 colon 15.3% | HCC-2998 colon 67.2% | KM12 colon 21.1%
active: NCI/ADR-RES ovarian 9.85% | MDA-MB-435 melanoma -15.8%

CCOC(=O)c1ccccc1-c1c2ccc(=[N+](C)C)cc-2oc2cc(N(C)C)ccc12
inactive: SR leukemia 21.9% | RPMI-8226 leukemia 13.8% | OVCAR-4 ovarian 17.9% | IGROV1 ovarian 18.4% | OVCAR-3 ovarian 11.1% | HS 578T breast 26.1% | NCI/ADR-RES ovarian 102% | MDA-MB-435 melanoma 11.8% | SW-620 colon 15% | HCC-2998 colon 96.9%
active: OVCAR-8 ovarian 2.69% | OVCAR-5 ovarian 4.53% | SK-OV-3 ovarian -2.61% | T-47D breast 6.72% | BT-549 breast -10.1% | MCF7 breast 3.95% | HCT-116 colon 4.32% | KM12 colon 7.32%

Cc1c(CN)cc(-c2ccc(Cl)cc2)n1-c1ccccc1
inactive: SR leukemia 77.5% | RPMI-8226 leukemia 66.7% | OVCAR-8 ovarian 74.8% | OVCAR-5 ovarian 80.9% | OVCAR-4 ovarian 40.3% | SK-OV-3 ovarian 85.4% | IGROV1 ovarian 48.1% | OVCAR-3 ovarian 106% | HS 578T breast 87.9% | NCI/ADR-RES ovarian 88.1% | T-47D breast 52.5% | BT-549 breast 74.9% | MDA-MB-435 melanoma 97.1% | SW-620 colon 89.4% | MCF7 breast 75.1% | HCT-116 colon 67.3% | HCC-2998 colon 107% | KM12 colon 99.9%

CCNc1ccc(-c2nc3ccccc3n3cccc23)cc1
inactive: SR leukemia 76.4% | RPMI-8226 leukemia 85.2% | OVCAR-8 ovarian 80.9% | OVCAR-5 ovarian 71% | OVCAR-4 ovarian 72.7% | SK-OV-3 ovarian 72.4% | IGROV1 ovarian 64% | OVCAR-3 ovarian 78.7% | HS 578T breast 78.6% | NCI/ADR-RES ovarian 80.6% | T-47D breast 55.1% | BT-549 breast 90.4% | MDA-MB-435 melanoma 80.7% | SW-620 colon 92.5% | MCF7 breast 34.4% | HCT-116 colon 88.9% | HCC-2998 colon 92.4% | KM12 colon 72.8%

COC(=O)c1cc(Br)ccc1O
inactive: SR leukemia 89.2% | RPMI-8226 leukemia 94.5% | OVCAR-8 ovarian 103% | OVCAR-5 ovarian 100% | OVCAR-4 ovarian 110% | SK-OV-3 ovarian 108% | IGROV1 ovarian 110% | OVCAR-3 ovarian 117% | HS 578T breast 117% | NCI/ADR-RES ovarian 107% | T-47D breast 119% | BT-549 breast 103% | MDA-MB-435 melanoma 116% | SW-620 colon 114% | MCF7 breast 99.2% | HCT-116 colon 108% | HCC-2998 colon 110% | KM12 colon 126%

From PubChem BioAssay (NCI)
